According to PubChem BioAssay:
The source made the active and inactive calls.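 The calls were made as follows, unless noted: active = inhibition of the reporter signal at or above 50%; inactive = inhibition below 50%.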

Experiments:
[1] = inhibitors of TNFa-induced NFkB p65 translocation, primary screen, imaging, HUVEC, MLSMR starter and 10KST1 sets (AID 438;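 active = inhibition above 20% together with a positive visual image hit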;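 also: compound added about 3h40 before a 20 min TNFalpha stimulation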;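 as to inhibition: signal is the nuclear over cytoplasmic p65 intensity ratio per well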); details: HUVEC TNFa-induced p65 nuclear translocation; cell count: measured here: nuclei count (cytotoxicity indicator), at 2.08 µM; inhibition: at 2 µM, stronger effect = higher value, 0% TNFa-plus-vehicle, 100% no-TNFa wells
[2] = reduction of polyQ htt aggregates in cells – imaging, exon1htt(103Q)mCFP cells, high-content imaging, primary screen (AID 483;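 active = visual image review flags a hit and inhibition of aggregation exceeds 20%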;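 also: compound exposure lasted 3 days before fixation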;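 as to nuclei count: percent of the per-plate median nuclei count of sample wells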); details: exon1htt(103Q)mCFP cell line, aggregate imaging, at 2 µM; inhibition of aggregation: stronger effect = higher value; nuclei count: measured here: cell count, toxicity
[3] = endothelial E-selectin expression blockers – imaging, HUVEC, immunofluorescence, MLSMR starter and 10KST1 sets, primary screen (AID 487;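 active = visually confirmed hit in the image check and inhibition above 20%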;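 as to inhibition: signal is fraction of cell area covered by stained E-selectin grains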;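 as to nuclei count: 100% = median nuclei count of all wells on the same plate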); details: HUVEC TNFalpha-induced E-selectin immunofluorescence imaging, at 2 µM; inhibition: stronger effect = higher value; nuclei count: measured here: cell number, toxicity
[4] = molecular target: Voltage-gated potassium channel subunit beta-2 (Rattus norvegicus) (UniProt P62483); test: inhibitors of rat Kvbeta2 reductase activity – biochemical, NADPH fluorescence, primary screen (AID 622;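 active = fluorescence slope higher than the sample average by over 3 SD, cut at about -0.22 in these data, passing the limit was not always enough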;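 also: slope of raw intensity against log time taken from 70 to 1610 s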); details: recombinant KvBeta, 4-cyanobenzaldehyde reduction, at 10 µM, stronger effect = higher value
[5] = molecular target: Voltage-gated potassium channel subunit beta-2 (Rattus norvegicus) (UniProt P62483); test: enhancers of rat Kvbeta2 NADPH turnover – biochemical, NADPH fluorescence, primary screen (AID 623;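 active = NADPH fluorescence slope more negative than the mean of all samples by about 3 SD, 99.7% confidence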;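 also: fluorescence intensity change per second fitted from 20 to 320 s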); details: Recombinant KvBeta, NADPH fluorescence decrease slope, 10 min; at 10 µM; stronger effect = lower value
[6] = molecular target: Alpha-2C adrenergic receptor (Homo sapiens) (UniProt P18825); test: compounds altering alpha2C-coupled GIRK flux – cell-based, HEK293 alpha2C/GIRK1/2, thallium flux, primary screen (AID 624;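 active = fluorescence slope after compound addition differing from the mean of all screened samples at 99.7% confidence, in either direction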;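 also: slope of fluorescence ratio to pre-addition baseline per second over 15 to 24 s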); details: thallium flux BTC fluorescence, at 10 µM, actives lie on both sides
[7] = blockers of RIG-like receptor reporter activation – cell-based, Sendai virus stimulus, luciferase, 10K MLSCN set, TLR/RLR signaling modifier project, primary screen (AID 602276;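 active = inhibition at or above 50% at 10 µM; inactive = inhibition below 50%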;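 also: firefly luciferase from ISG56 promoter only with Renilla not read in this screen; 0% = Sendai virus plus DMSO and 100% = medium plus DMSO without virus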); details: HEK293 RL24 IRF3 luciferase reporter, at 10 µM, stronger effect = higher value
[8] = TLR3 IRF3 reporter activation blockers – cell-based, poly I:C stimulus, luciferase, 10K MLSCN set, primary screen (AID 602277); details: HEK293-TLR3 RL24 IRF3 luciferase reporter, at 10 µM, stronger effect = higher value

Sequence of Voltage-gated potassium channel subunit beta-2 (Rattus norvegicus) (P62483 whole entry, looked up): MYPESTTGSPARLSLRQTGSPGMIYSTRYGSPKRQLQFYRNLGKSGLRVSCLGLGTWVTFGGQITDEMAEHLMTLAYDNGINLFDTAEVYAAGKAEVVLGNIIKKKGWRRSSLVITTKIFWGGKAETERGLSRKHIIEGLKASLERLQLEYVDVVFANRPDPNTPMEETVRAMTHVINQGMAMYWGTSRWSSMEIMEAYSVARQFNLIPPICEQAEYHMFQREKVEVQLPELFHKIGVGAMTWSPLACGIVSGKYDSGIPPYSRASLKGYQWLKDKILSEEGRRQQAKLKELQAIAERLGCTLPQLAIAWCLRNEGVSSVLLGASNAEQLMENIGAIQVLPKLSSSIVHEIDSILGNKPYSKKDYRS
Sequence of Alpha-2C adrenergic receptor (Homo sapiens) (P18825 whole entry, looked up): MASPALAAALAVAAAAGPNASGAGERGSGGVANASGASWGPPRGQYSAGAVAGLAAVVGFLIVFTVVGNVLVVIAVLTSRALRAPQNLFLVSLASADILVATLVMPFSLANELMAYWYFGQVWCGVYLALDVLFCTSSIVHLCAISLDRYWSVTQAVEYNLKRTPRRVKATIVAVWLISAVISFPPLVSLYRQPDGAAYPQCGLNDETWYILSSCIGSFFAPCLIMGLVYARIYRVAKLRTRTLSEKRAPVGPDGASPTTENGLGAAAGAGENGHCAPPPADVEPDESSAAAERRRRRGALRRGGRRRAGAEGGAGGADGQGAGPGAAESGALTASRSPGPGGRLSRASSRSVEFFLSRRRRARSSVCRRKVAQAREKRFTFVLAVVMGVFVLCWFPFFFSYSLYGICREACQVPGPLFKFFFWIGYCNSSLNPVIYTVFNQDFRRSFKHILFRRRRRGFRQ

| SMILES | cell count [1] | inhibition [1] | inhibition of aggregation [2] | nuclei count [2] [%] | inhibition [3] | nuclei count [3] [%] | fluorescence slope [4] | NADPH fluorescence slope [5] | slope [6] | inhibition [7] | inhibition [8] |
| --- | --- | --- | --- | --- | --- | --- | --- | --- | --- | --- | --- |
| COP(C)(=O)c1c(C)nn(-c2ccccc2)c1C (stereo not drawn) | 558 | 6.8% (inactive) | -0.1% (inactive) | 95.4 | -11.2% (inactive) | 112 | -0.424 (inactive) | -2.1e-06 (inactive) | 0.00629 (inactive) | 8.87% (inactive) | 37.6% (inactive) |
| CCNCC(O)COCC(O)CNCC (stereo not drawn) | 493 | -5.5% (inactive) | -14.4% (inactive) | 84.2 | 4.5% (inactive) | 117 | -0.256 (inactive) | 8.5e-06 (inactive) | 0.0061 (inactive) | 13.1% (inactive) | 21.4% (inactive) |
| O=C(O)CCc1ccc(-c2ccc(Br)cc2)n1CC(=O)O | 339 | 7.5% (inactive) | -4.6% (inactive) | 90 | -65% (inactive) | 112 | -0.378 (inactive) | -5.5e-05 (inactive) | 0.00594 (inactive) | 10.9% (inactive) | 28.5% (inactive) |
| CCc1nc(SCC(=O)NCc2ccco2)c2c3c(sc2n1)CCCC3 | 586 | -2.1% (inactive) | 14.8% (inactive) | 85.9 | -21.9% (inactive) | 116 | -0.466 (inactive) | -1.1e-05 (inactive) | 0.00647 (inactive) | 15.3% (inactive) | 20.6% (inactive) |
| Cc1ccc(C(C(=O)NC2CCCCC2)N2CCOCC2)cc1 (stereo not drawn) | 674 | -5.2% (inactive) | -13% (inactive) | 114 | -41.7% (inactive) | 125 | -0.468 (inactive) | -0.000297 (inactive) | 0.00526 (inactive) | -0.432% (inactive) | 15.1% (inactive) |
| O=C(C1CCCN(S(=O)(=O)c2cnc[nH]2)C1)N1CC(=O)N(CCc2ccccc2)C(=O)C1 (stereo not drawn) | 545 | 3.4% (inactive) | -13.8% (inactive) | 109 | -124% (inactive) | 147 | -0.573 (inactive) | 8.9e-06 (inactive) | 0.0066 (inactive) | 9.42% (inactive) | 20.7% (inactive) |
| Cc1ccccc1NC(=O)C1CC(=O)N(c2ccccc2F)C1 (stereo not drawn) | 238 | -0.6% (inactive) | 30.3% (inactive) | 77 | -56.9% (inactive) | 97.7 | -0.462 (inactive) | -3.8e-05 (inactive) | 0.00686 (inactive) | 0.893% (inactive) | 28.8% (inactive) |
| CCN(CC(=O)Nc1c(C(=O)OC)[nH]c2ccccc12)c1ccc2c(c1)OCO2 | 309 | -2.1% (inactive) | -25.6% (inactive) | 70.8 | -53.3% (inactive) | 103 | -0.376 (inactive) | -6.7e-05 (inactive) | 0.00578 (inactive) | 20.2% (inactive) | 8.63% (inactive) |
| CC(C)C1N=C2c3ccccc3N=C(SCc3cc(=O)n4ccccc4n3)N2C1=O (stereo not drawn) | 646 | -10.9% (inactive) | 4.4% (inactive) | 58.8 | -35.3% (inactive) | 90 | -0.451 (inactive) | 2.2e-05 (inactive) | 0.00398 (inactive) | 6.75% (inactive) | -22.1% (inactive) |
| COc1ccc(C(=O)Nc2ccc(C)cn2)c(OC)c1 | 283 | 14.7% (inactive) | -14.1% (inactive) | 79 | -3.2% (inactive) | 101 | -0.469 (inactive) | -3.9e-05 (inactive) | 0.00731 (inactive) | -3.57% (inactive) | 53.3% (active) |
| O=C(c1cnn2c(C(F)F)cc(C3CC3)nc12)N1CCOCC1 | 666 | -0.3% (inactive) | 3.1% (inactive) | 96.7 | -13.3% (inactive) | 94.3 | -0.376 (inactive) | 2.5e-06 (inactive) | 0.00295 (inactive) | 6.43% (inactive) | 18.5% (inactive) |
| CC1CCCC(C)N1C(=O)CSc1nnc(-c2cccs2)o1 (stereo not drawn) | 400 | -14% (inactive) | -29.6% (inactive) | 114 | -9.9% (inactive) | 101 | -0.382 (inactive) | -5.4e-05 (inactive) | 0.0042 (inactive) | -27.4% (inactive) | -68% (inactive) |
| COC(=O)c1ccc(Cl)c(NC(C)=O)c1 | 367 | 1.8% (inactive) | -20.6% (inactive) | 110 | -48.4% (inactive) | 78.5 | -0.433 (inactive) | -4.1e-05 (inactive) | 0.00415 (inactive) | 4.64% (inactive) | 34.3% (inactive) |
| O=S1(=O)CCC(NS(=O)(=O)/C=C/c2ccccc2)C1 (stereo not drawn) | 566 | -1.6% (inactive) | 2% (inactive) | 119 | -1.4% (inactive) | 96.4 | -0.386 (inactive) | -0.000106 (inactive) | 0.00742 (inactive) | 4.67% (inactive) | 14.6% (inactive) |
| O=S1(=O)CC(N2CCCCC2)C(N2CCCCC2)C1 (stereo not drawn) | 394 | 3.6% (inactive) | 0.2% (inactive) | 110 | -31.5% (inactive) | 107 | -0.587 (inactive) | -1.5e-05 (inactive) | 0.00686 (inactive) | 15.3% (inactive) | 32.7% (inactive) |
| CC1Cc2nc(SCC(=O)Nc3ccc(F)cc3F)n(C)c(=O)c2S1 (stereo not drawn) | 366 | -0.6% (inactive) | -7.8% (inactive) | 104 | 0.8% (inactive) | 113 | -0.587 (inactive) | -3.7e-05 (inactive) | 0.00486 (inactive) | 15.3% (inactive) | 11.8% (inactive) |
| c1ccc(CCNc2ccc3nncn3n2)cc1 | 593 | 5.8% (inactive) | -3.1% (inactive) | 106 | -9.2% (inactive) | 121 | -0.501 (inactive) | -2.4e-05 (inactive) | 0.00573 (inactive) | 6.01% (inactive) | 12.8% (inactive) |
| CCN1CCCC1CNC(=O)c1cc2c(=O)n(C)c3ccccc3c2n1C (stereo not drawn) | 656 | -5% (inactive) | -28.9% (inactive) | 113 | -41.6% (inactive) | 114 | -0.55 (inactive) | 2.6e-06 (inactive) | 0.00775 (inactive) | 2.48% (inactive) | 40.8% (inactive) |
| CC(NC(=O)Cc1cccs1)c1ccc2c(c1)OCO2 (stereo not drawn) | 333 | 5.1% (inactive) | -3.8% (inactive) | 104 | -9.2% (inactive) | 109 | -0.609 (inactive) | -2.4e-05 (inactive) | 0.00364 (inactive) | 14.9% (inactive) | 4.01% (inactive) |
| Cc1ccc(Cl)cc1N1CCN(C(=O)CN2C(=O)c3cccc4cccc2c34)CC1 | 771 | -7.2% (inactive) | -2.2% (inactive) | 89.4 | -11.6% (inactive) | 101 | -0.341 (inactive) | 4.7e-06 (inactive) | 0.0104 (active) | 9.95% (inactive) | 8.22% (inactive) |
| COC(=O)c1cn(NC(=O)c2cccnc2)c(=O)c2ccccc12 | 364 | 2.5% (inactive) | -32.8% (inactive) | 112 | 29.8% (inactive) | 115 | -0.538 (inactive) | -6.1e-05 (inactive) | 0.00509 (inactive) | 10.1% (inactive) | 18.9% (inactive) |
| COc1ccc(OC)c(NC(=O)CSc2nnc(Cc3cccn3C)n2-c2ccc(F)cc2)c1 | 671 | -3.4% (inactive) | 14.8% (inactive) | 86.6 | -40.2% (inactive) | 106 | -0.609 (inactive) | 1.6e-05 (inactive) | 0.00527 (inactive) | 19.4% (inactive) | 30.1% (inactive) |
| Cc1c(N(C)C)nc2ccccc2c1N | 575 | -3.8% (inactive) | -19.4% (inactive) | 99.7 | 42.5% (inactive) | 81.2 | -0.361 (inactive) | -1.5e-05 (inactive) | 0.00599 (inactive) | 13.7% (inactive) | 20.7% (inactive) |
| CCOC(=O)N1CCN(C(=O)c2csc3c2CCCCC3)CC1 | 775 | -27.2% (inactive) | 15.1% (inactive) | 121 | -86% (inactive) | 106 | -0.311 (inactive) | 1.7e-05 (inactive) | 0.00586 (inactive) | -2.32% (inactive) | 9.33% (inactive) |
| COc1ccc(N=c2scc(-c3ccc(S(=O)(=O)N4CCOCC4)cc3)n2CCCO)cc1 | 974 | -6.1% (inactive) | 23% (inactive) | 99.9 | -218% (inactive) | 136 | -0.319 (inactive) | -2.9e-05 (inactive) | 0.00558 (inactive) | 41.4% (inactive) | -19.4% (inactive) |
| CCn1nnc(NC(=O)c2ccc(-c3ccc(Cl)cc3)o2)n1 | 391 | -6.7% (inactive) | -20% (inactive) | 129 | -101% (inactive) | 208 | -0.488 (inactive) | -7.1e-05 (inactive) | 0.00611 (inactive) | -111% (inactive) | -103% (inactive) |
| Cc1ccc(OCCC(=O)OCC(=O)C(C)(C)C)cc1 | 542 | -8.3% (inactive) | -6.7% (inactive) | 101 | -9.5% (inactive) | 131 | -0.365 (inactive) | -5.3e-05 (inactive) | 0.0062 (inactive) | 12.7% (inactive) | 27.5% (inactive) |
| C(=N/n1c2ccccc2c2ccccc21)/c1ccco1 | 360 | -2% (inactive) | -20.7% (inactive) | 102 | 2.6% (inactive) | 109 | -0.417 (inactive) | -0.000138 (inactive) | 0.00632 (inactive) | 12% (inactive) | 29.6% (inactive) |
